Test results as given in PubChem BioAssay AID504834 (National Center for Advancing Translational Sciences (NCATS), 2011).
The campaign covered roughly 320,000 compounds. About 22,000 (6.9%) were called active. Where a call stands in place of a potency, no number is given. Another 27% or so got no clear call; they are omitted. The call rests on the fitted dose curve; in most records, active means well fitted inhibition curve with a large enough effect; inconclusive means small, poorly fitted or top-dose-only effect, or another doubt; inactive means no such curve, though single readings can be large or run the other way. Many of the other results were omitted from the sample, so actives are more common in it than they were.

Assay: Primary qHTS for delayed death inhibitors of the malarial parasite plastid, 96 hour incubation
Conditions: P. falciparum luciferase reporter growth; series mostly up to 28.7 µM
Description: The goal of this screen is to discover new antimalarial compounds that act by inhibiting the development of the apicoplast in the malarial parasite Plasmodium falciparum. The biochemical processes that make this organelle essential for erythrocytic stage parasites are not well understood. However, antibiotics such as azithromycin and tetracycline, which target the apicoplast translational machinery, have a potent antimalarial effect.
We have developed a cell-based assay that measures parasite growth based on the expression of an integrated copy of a firefly luciferase reporter. To detect small molecules that cause this "delayed death" phenotype, erythrocytes infected with the luciferase-expressing parasites were incubated with compounds for either one or two generations, corresponding to 48 and 96 hours, respectively. Compounds that inhibit parasite growth in the second generation, but not the first, should be enriched in antimalarials that target the apicoplast. Growth inhibition is detected by a decrease in luciferase activity.
Assay Provider: David Fidock and Eric Ekland, Columbia University
Keywords: NIH Roadmap, MLPCN, MLI, MLSMR, qHTS, NCGC, qHTS, malaria, luciferase, viability
Four microliters of infected erythrocytes (2% hematocrit, 0.05% parasitemia final concentration) in culture medium were dispensed and the plates incubated for 96 hours at 37 C in 5% CO2. Two microliters of luciferase detection reagent was added and luminescence was detected by a ViewLux (PerkinElmer) reader.
Potency means the concentration at half of the fitted maximal effect.

Which Potency does the source give for `COc1ccccc1/C=N/N1CCN(Cc2ccccc2Cl)CC1` here?
The Potency was “inactive”.

Which Potency does the source give for `COc1ccc(N2CC(NS(=O)(=O)c3ccc4ccccc4c3)CC2=O)cc1` (configuration not stated) here?
Its Potency is “inactive”.

Which Potency does the source give for `COc1ccc(/C=C/C(=O)Nc2ccc(C)cc2)cc1S(=O)(=O)N1CCOCC1` here?
The Potency was 11.7 µM (active).

For `COc1cccc(NC(=O)CN(C)CC(=O)c2c(N)n(Cc3ccccc3)c(=O)n(C)c2=O)c1`, which Potency is on record?
The Potency was “inactive”.

For `O=C1CCCCC(=O)c2ccccc2N1`, which Potency is on record?
The Potency was “inactive”.

For `COC(=O)c1sc(NC(=O)COC(=O)C2CCC2)c(C(=O)OC)c1C`, which Potency is on record?
The Potency was “inactive”.

With `COc1ccc(CNC(=O)C(=O)N2CCC3(CC2)OCCN3S(=O)(=O)c2ccc(C)cc2)cc1` as the compound, how does the Potency read?
The Potency was “inactive”.

For `COc1ccc(SC[C@H](Cc2ccccc2)N2CCN(CCc3ccccc3)CCC2=O)cc1`, which Potency is on record?
The Potency was 4.65 µM (active).

Which Potency does the source give for `OCC[C@H]1C[C@H](O)[C@@H](O)[C@]2(Cc3ccccc3CO2)O1` here?
Its Potency is “inactive”.

With `O=C(CSc1nnc(-c2cnccn2)n1Cc1ccco1)c1ccc(Cl)c(Cl)c1` as the compound, how does the Potency read?
Its Potency is “inactive”.

For `Cc1cc(=O)oc2cc(NC(=O)C(C)Oc3ccccc3)ccc12` (configuration not stated), which Potency is on record?
Its Potency is “inactive”.

Which Potency does the source give for `COc1ccc(NC(=O)CSc2ccc(-c3ccco3)nn2)c(OC)c1` here?
The Potency was 14.7 µM (active).

For `COc1cc(C(C)=O)ccc1OC(C)C(=O)Nc1ccc(S(=O)(=O)N2CCCC2)cc1` (configuration not stated), which Potency is on record?
The Potency was “inactive”.

With `O=C(O)Cc1csc(-c2cccc(Oc3ccccc3)c2)n1` as the compound, how does the Potency read?
Its Potency is “inactive”.

For `COc1cc(C2C(C#N)=C(C)NC3=C2C(=O)CC(C)(C)C3)ccc1O` (configuration not stated), which Potency is on record?
The Potency was “inactive”.

Which Potency does the source give for `CCN1CCN(CCNC(=O)c2ccc3c(c2)NC(=O)/C(=C\c2ccc(OC)c(OC)c2)S3)CC1` here?
The Potency was “inactive”.

Which Potency does the source give for `CN(Cc1cccc2ncccc12)C(=O)CC1C(=O)NCCN1Cc1ccc(F)cc1` (configuration not stated) here?
Its Potency is 13.1 µM (active).

Which Potency does the source give for `Oc1ccc(-c2cccc(-c3ccc(O)cc3)c2)cc1` here?
The Potency was “inactive”.

Which Potency does the source give for `Cc1oc(-c2cccc(Cl)c2)[n+]([O-])c1C` here?
The Potency was 5.22 µM (active).

Which Potency does the source give for `Cc1ccc(CN2CCCC(C(=O)c3ccc4c(c3)OCO4)C2)cc1C` (configuration not stated) here?
Its Potency is “inactive”.

Which Potency does the source give for `Cc1ccc2c(C)c(C(=O)N(C)Cc3ccncn3)oc2c1C` here?
Its Potency is “inactive”.

For `Cc1cc(C)c(C#N)c(Nc2cccc(Br)c2)n1`, which Potency is on record?
Its Potency is “inactive”.

With `COC(=O)CSc1ncnc2c1cnn2-c1ccc(C)cc1C` as the compound, how does the Potency read?
Its Potency is “inactive”.

Which Potency does the source give for `COc1ccc(Nc2ncnc3sc(-c4ccccc4)cc23)c(OC)c1` here?
Its Potency is “inactive”.

With `COc1cc(C(=O)OCC(=O)NC(C)CCc2ccccc2)cc(OC)c1OC` (configuration not stated) as the compound, how does the Potency read?
The Potency was “inactive”.

For `Nc1nc(SCC(=O)NCCN2CCOCC2)nc2sc3c(c12)CCC3`, which Potency is on record?
The Potency was 13.1 µM (active).

For `COc1ccccc1NC(=O)C(C)OC(=O)CC1CCCC1` (configuration not stated), which Potency is on record?
Its Potency is “inactive”.

Which Potency does the source give for `Oc1ccc(CN2CCN(c3ncccn3)CC2)cc1` here?
Its Potency is “inactive”.

Which Potency does the source give for `Cc1ccc(NC(=O)CN(C)C(=O)c2ccc(Br)o2)cc1` here?
The Potency was “inactive”.

For `COc1cccc(C2=CC(=O)C[C@H](c3ccc(F)cc3)C2)c1OC`, which Potency is on record?
Its Potency is “inactive”.

With `Cc1ccc(CN(CC(=O)NCC2CCCO2)S(=O)(=O)c2ccc(C)cc2)cc1` (configuration not stated) as the compound, how does the Potency read?
Its Potency is “inactive”.

Which Potency does the source give for `O=C1N=C(N2CCc3ccccc3C2)S/C1=C\c1ccc(O)cc1` here?
Its Potency is 11.7 µM (active).

Which Potency does the source give for `COC(=O)c1c(C)[nH]c(C(=O)NCCc2ccc(S(N)(=O)=O)cc2)c1C` here?
Its Potency is “inactive”.

For `Cc1ccc(-n2ncc3c(=O)[nH]cnc32)c(C)c1`, which Potency is on record?
Its Potency is 14.7 µM (active).

Which Potency does the source give for `O=C(C(=O)N1CCc2ccccc2C1)N1CCc2ccccc2C1` here?
Its Potency is “inactive”.

Which Potency does the source give for `COC(=O)c1ccc(CN2C(=O)NC(c3ccccc3)(c3ccccc3)C2=O)o1` here?
The Potency was “inactive”.

With `CN(C)c1ccc(NC(=O)CN2C3CCCC2CC(NC(=O)c2ccccc2)C3)cc1` (configuration not stated) as the compound, how does the Potency read?
The Potency was “inactive”.

For `C=CCn1c(=NC(=O)c2cccs2)sc2cc(NC(C)=O)ccc21`, which Potency is on record?
The Potency was “inactive”.

For `Cc1cc(OCCCC(=O)NCCN2C(=O)S/C(=C\c3cccnc3)C2=O)ccc1Cl`, which Potency is on record?
Its Potency is 11.7 µM (active).

Which Potency does the source give for `Cc1ccc(C2Nc3ccccc3C(=O)N2CCN2CCNC2=O)cc1` (configuration not stated) here?
Its Potency is “inactive”.

For `COC(=O)c1cn(CC(=O)NCc2cccs2)c2ccccc12`, which Potency is on record?
The Potency was 13.1 µM (active).

For `Cc1ccc(C(=O)Nc2ccc3c(c2)OCO3)cc1S(=O)(=O)N1CCCCC1`, which Potency is on record?
Its Potency is “inactive”.

Which Potency does the source give for `CCn1ccnc1CNC(=O)CC1C(=O)NCCN1Cc1ccc(F)cc1Cl` (configuration not stated) here?
The Potency was “inactive”.

With `COc1ccccc1N1CC(C(=O)Nc2nnc(SCC(=O)NC(C)C)s2)CC1=O` (configuration not stated) as the compound, how does the Potency read?
Its Potency is “inactive”.

Which Potency does the source give for `N#CC1=C(N)OC2=C(C(=O)CCC2)C1C1CC=CCC1` (configuration not stated) here?
The Potency was “inactive”.

With `Cc1ccccc1NC(=O)Cc1nc(COC(=O)c2ccc(C(F)(F)F)cc2)cs1` as the compound, how does the Potency read?
The Potency was “inactive”.

Which Potency does the source give for `CC1CCN(CC(=O)c2c[nH]c3ccccc23)CC1` here?
The Potency was “inactive”.

For `CC(C)NC(=O)C(c1ccc(F)cc1)N(C(=O)CCC(=O)Nc1ccccn1)c1ccccc1F` (configuration not stated), which Potency is on record?
Its Potency is “inactive”.

For `O=[N+]([O-])c1ccccc1N/N=C1\CCc2ccccc21`, which Potency is on record?
The Potency was “inactive”.

With `Cc1cc(-c2n[nH]c(=S)n2/N=C/C(Br)=C/c2ccccc2)n[nH]1` as the compound, how does the Potency read?
Its Potency is “inactive”.

With `Cc1cc(NC(=O)CN2CCC(O)(c3cccc(F)c3)CC2)no1` as the compound, how does the Potency read?
Its Potency is “inactive”.

With `CC(C)CC(CCc1ccccc1)OS(N)(=O)=O` (configuration not stated) as the compound, how does the Potency read?
Its Potency is “inactive”.

With `CCCCN1C(=O)c2ccc(C(=O)Nc3ccc(S(=O)(=O)N(C)C)cc3)cc2C1=O` as the compound, how does the Potency read?
The Potency was “inactive”.

Which Potency does the source give for `Cc1cc(NC(=O)COc2ccc([N+](=O)[O-])cc2)no1` here?
Its Potency is “inactive”.

With `O=c1[nH]c(-c2cccs2)nc2ccccc12` as the compound, how does the Potency read?
The Potency was “inactive”.

With `CCCCn1c(N)c(N(CCC(C)C)C(=O)c2ccc([N+](=O)[O-])o2)c(=O)[nH]c1=O` as the compound, how does the Potency read?
Its Potency is “inactive”.

For `Cc1n[nH]c(C)c1S(=O)(=O)N1CCCC(C(=O)Nc2ccc(Br)cc2)C1` (configuration not stated), which Potency is on record?
The Potency was “inactive”.

Which Potency does the source give for `O=C(NCc1ccccc1)C1=C[C@@H](c2ccc(C(F)(F)F)cc2)C[C@@H](OCc2ccc(CO)cc2)O1` here?
Its Potency is 4.65 µM (active).

Which Potency does the source give for `COc1ccccc1N1CCN(S(=O)(=O)CCNC(=O)c2ccc(OC(C)C)cc2)CC1` here?
Its Potency is “inactive”.

With `CCC(C)(C)NC(=O)C(c1ccc(O)cc1)N(Cc1ccco1)C(=O)CCC(=O)Nc1ccccn1` (configuration not stated) as the compound, how does the Potency read?
The Potency was “inactive”.

For `O=C(Nc1ccccc1F)C1C2C=CC3(O2)C1C(=O)N(c1cccnc1)C3C(=O)NC1CCCCC1` (configuration not stated), which Potency is on record?
The Potency was 13.1 µM (active).

With `Cc1c(S(=O)(=O)N2CC(C)CC(C)C2)c(=O)n(C)c(=O)n1C` (configuration not stated) as the compound, how does the Potency read?
Its Potency is “inactive”.

Which Potency does the source give for `O=c1onc(-c2c(F)cccc2F)n1-c1ccccc1Cl` here?
The Potency was “inactive”.

With `Cc1ccc(C)c(NC(=O)COC(=O)Cn2c(C)csc2=O)c1` as the compound, how does the Potency read?
Its Potency is “inactive”.

For `COc1ccc(OC)c(NC(=O)CN(C)CCOc2ccc(Br)cc2)c1`, which Potency is on record?
The Potency was “inactive”.

For `Cc1[nH]n(C(N)=S)c(=O)c1N=Nc1ccc(Cl)cc1Cl`, which Potency is on record?
The Potency was “inactive”.

With `COc1ccc(CNC(=O)CCCn2nc(C)c([N+](=O)[O-])c2C)cc1` as the compound, how does the Potency read?
The Potency was “inactive”.

Which Potency does the source give for `O=C(CN1CCCCCC1)Nc1ccc(S(=O)(=O)N2CCCCC2)cc1` here?
The Potency was “inactive”.

For `COc1ccc(F)cc1S(=O)(=O)N1CCCCC1`, which Potency is on record?
The Potency was “inactive”.

Which Potency does the source give for `COc1ccc(Cl)cc1S(=O)(=O)Nc1cccc(C(=O)O)c1` here?
Its Potency is 10.4 µM (active).

With `C=CCN(C(=O)Nc1ccc2oc(C)nc2c1)c1ccccc1` as the compound, how does the Potency read?
The Potency was “inactive”.

With `COc1ccc(Cn2c(O)c(/C=C3/C=CC=N3)c(=O)[nH]c2=O)cc1` as the compound, how does the Potency read?
The Potency was “inactive”.
